Records with an inconclusive call do not appear. The source holds several records for some structures; these can differ, active in one and inactive in another. Active and inactive are the calls of the source. The calls were made as follows: active = hit-call score of the fitted dose curve at least 0.9, where 1 is the maximum; inconclusive = response in the unintended direction; inactive = score below 0.9.
What follows are compounds tested on Cytochrome P450 2B6 (Homo sapiens) (UniProt P20813) (assay: CLD_CYP2B6_24hr: CellzDirect (CLD) Gene Expression Assay for xenobiotic metabolism (CYP2B6) at 24 hours (AID 2283686)).
Protocol: CLD_24hr is a cell-based, multiplexed-readout assay that uses hepatocyte, a human liver primary cell, with measurements taken at 24 hours after chemical dosing in a 96-well plate.CLD_CYP2B6_24hr is one of 16 assay component(s) measured or calculated from the CLD_24hr assay. It is designed to make measurements of mRNA induction, a form of inducible reporter, as detected with chemiluminescence signals by Quantitative Nuclease Protection Assay (qNPA) technology.Data from the assay component CLD_CYP2B6_24hr was analyzed at the endpoint, CLD_CYP2B6_24hr, in the positive analysis fitting direction relative to DMSO as the negative control and baseline of activity. Using a type of inducible reporter, gain-of-signal activity can be used to understand changes in the reporter gene as they relate to the gene CYP2B6. Furthermore, this assay endpoint can be referred to as a primary readout. To generalize the intended target to other relatable targets, this assay endpoint is annotated to the cyp intended target family, where subfamily is xenobiotic metabolism.
Human hepatocyte cultures were treated daily for two consecutive days with fresh dosing solutions containing appropriate concentrations of the 320 ToxCast chemicals (chemical identities were blinded to CellzDirect and other ToxCast collaborators), vehicle control (0.2% DMSO), and positive control inducers as summarized in Table 1. Due to the large number of treatment groups and chemicals examined, the ToxCast chemicals were divided into two groups (spanning two independent cultures of hepatocytes from separate donor preparations (Hu778: ToxCast plates 1 and 2; Hu776: ToxCast plates 3 and 4). Each preparation of human hepatocyte cultures was treated with respective vehicle control, medium only control, set of six positive controls/reference chemicals for the five hepatic receptor pathways, and a subset of eight of the ToxCast chemicals (indoxacarb, pyrithiobac-sodium, norflurazon, cyhalofop-butyl, methomyl, thiram, acetochlor, and propiconazole). These replicate data, coupled with internal replicates designed within the blinded ToxCast chemical library, provided additional data to evaluate interindividual differences between hepatocyte preparations and their potential impact on chemical profiles.Cell morphology and integrity were evaluated using phase-contrast microscopy as an indicator of hepatocyte cell health (Tyson & Green, 1987). Cultures for each treatment group (i.e., media, vehicle [0.2% DMSO], positive control inducers [multiple concentrations], and the ToxCast chemicals [multiple concentrations]) were observed and cell morphology was assessed relative to vehicle control cultures at each harvest time point (0, 6, 24, or 48 h). […] Images were evaluated at the conclusion of the study to assess changes in cell integrity and account for the effects of chemical exposure on uncharacteristic changes in concentration-dependent gene expression profiles. The results from these determinations of apparent cytotoxicity were annotated (yes/no) alongside the corresponding qNPA data for reference.At the conclusion of each treatment period, hepatocyte cultures (96-well) were washed with 1 volume of HBSS, lysed by addition of 25 ul ArrayPlate lysis buffer (HTG, Tucson, AZ), and 70 ul/well of Denaturation Oil, denatured by incubation at 95C for 10 min, and frozen at approximately -70C until analysis by nuclease protection assay (qNPA) (Roberts et al., 2007). For qNPA analysis, cell lysates were thawed at 50C for approximately 30 min, qNPA probes were added, and samples were incubated at 95C for 10 min to begin the detection process by denaturing the target RNA, dissociating the duplexes and secondary structure hybridization. At the conclusion of the hybridization period, S1 nuclease reagent was added to each sample to digest all nonprotected nucleotides at 50C for 60-90 min. […]

Row | Structure (SMILES) | outcome | AC50
1 | CCCCOC(=O)C(C)Oc1ccc(Oc2ccc(C(F)(F)F)cn2)cc1 (stereo not given) | inactive | –
2 | CCCCCOC(=O)COc1cc(N2C(=O)C3=C(CCCC3)C2=O)c(F)cc1Cl | inactive | –
3 | CC1(C)C(C=C(Cl)Cl)C1C(=O)OCc1cccc(Oc2ccccc2)c1 (stereo not given) | – | 7.12 µM (active)
4 | CCSC(=O)N(CC(C)C)CC(C)C | inactive | –
5 | CCCCOCCOCCOCc1cc2c(cc1CCC)OCO2 | – | 1.9 µM (active)
6 | C#CCOC(=O)[C@@H](C)Oc1ccc(Oc2ncc(Cl)cc2F)cc1 | – | 0.000411 µM (active)
7 | CC(C)(c1ccc(O)cc1)c1ccc(O)cc1 | inactive | –
8 | c1ccc(Nc2ccccc2)cc1 | – | 6.82 µM (active)
9 | CN(C)C(=O)Nc1ccc(Cl)c(Cl)c1 | – | 2.49 µM (active)
10 | c1ccc2[nH]c(-c3cscn3)nc2c1 | inactive | –
11 | O=C(O)C1(C(=O)Nc2ccc(Cl)cc2Cl)CC1 | inactive | –
12 | CCOC(=O)COc1cc(-n2ncc(C(F)(F)F)c(C)c2=O)c(F)cc1Cl | – | 6.56 µM (active)
13 | CCCCC(CC)CN1C(=O)C2C3C=CC(C3)C2C1=O (stereo not given) | – | 9.04 µM (active)
14 | COC(=O)c1cccc(C)c1S(=O)(=O)NC(=O)Nc1nc(OCC(F)(F)F)nc(N(C)C)n1 | – | 4.98 µM (active)
15 | COC(=O)c1ccccc1S(=O)(=O)NC(=O)Nc1nc(OC(F)F)cc(OC(F)F)n1 | inactive | –
16 | CCCCOC(=O)[C@@H](C)Oc1ccc(Oc2ccc(C(F)(F)F)cn2)cc1 | inactive | –
17 | CSC(=O)c1cccc2nnsc12 | inactive | –
18 | CCNc1nc(N)nc(Cl)n1 | inactive | –
19 | O=C(Nc1ccc([N+](=O)[O-])cc1Cl)c1cc(Cl)ccc1O | inactive | –
20 | CCN(CC)C(=O)c1cccc(C)c1 | – | 20 µM (active)

Row | Structure (SMILES) | outcome | AC50
21 | Cc1nn(C)c(Oc2ccccc2)c1C=NOCc1ccc(C(=O)OC(C)(C)C)cc1 | – | 20 µM (active)
22 | CCN(Cc1c(F)cccc1Cl)c1c([N+](=O)[O-])cc(C(F)(F)F)cc1[N+](=O)[O-] | – | 0.365 µM (active)
23 | Oc1ccc(C(c2ccc(O)cc2)C(Cl)(Cl)Cl)cc1 | inactive | –
24 | COC(=O)c1ccc(I)cc1S(=O)(=O)NC(=O)Nc1nc(C)nc(OC)n1 | inactive | –
25 | COc1nc(C)nc(NC(=O)NS(=O)(=O)c2ccccc2OCCCl)n1 | inactive | –
26 | COC(=O)c1c(Cl)nn(C)c1S(=O)(=O)NC(=O)Nc1nc(OC)cc(OC)n1 | inactive | –
27 | CCOC(=O)NCCOc1ccc(Oc2ccccc2)cc1 | – | 12.1 µM (active)
28 | CCOC(=O)C(C)Oc1ccc(Oc2cnc3cc(Cl)ccc3n2)cc1 (stereo not given) | inactive | –
29 | CC(C)(C)[C@@H](O)[C@@H](Cc1ccc(Cl)cc1)n1cncn1 | – | 2 µM (active)
30 | CCCCCCC(C)OC(=O)COc1nc(F)c(Cl)c(N)c1Cl (stereo not given) | inactive | –
31 | CCC(C)OC(=O)N1CCCCC1CCO (stereo not given) | inactive | –
32 | COC(=O)c1ccc(CNS(C)(=O)=O)cc1S(=O)(=O)NC(=O)Nc1nc(OC)cc(OC)n1 | inactive | –
33 | CCCN(CCC)c1c([N+](=O)[O-])cc(C(F)(F)F)c(N)c1[N+](=O)[O-] | – | 4.48 µM (active)
34 | CCCN(CCC)C(=O)SCC | inactive | 0.0274 µM (active)
35 | COC(=O)CSc1cc(N=c2sc(=O)n3n2CCCC3)c(F)cc1Cl | – | 2.48 µM (active)
36 | C=CCOC(Cn1ccnc1)c1ccc(Cl)cc1Cl (stereo not given) | – | 0.135 µM (active)
37 | CCCCC(CC)COC(=O)c1ccccc1C(=O)O (stereo not given) | – | 5.12 µM (active)
38 | CCCOC(=O)NCCCN(C)C | inactive | –
39 | N#CSCSc1nc2ccccc2s1 | inactive | –
